test system: PIK3C2B
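Note: kd values determined as follow-up on hits from a single-replicate KINOMEscan panel screen.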

**Q.** For `COc1cccc(NC(=O)Nc2ccc(C)c(-c3ccc(C(=O)Nc4ccncc4)cc3)c2)c1` [GSK1398474], which Kd is on record?
**A.** The Kd was > 10000 nM.

**Q.** How did the Kd turn out when `Fc1ccc(-c2nc3n(c2-c2ccncc2)CCS3)cc1` [GI98581] was run?
**A.** The Kd was > 10000 nM.

**Q.** `CNCc1ccc2nc(NC(=O)c3ccc(C(C)(C)C)cc3)cn2c1` was tested. Which Kd did it give?
**A.** The Kd was > 10000 nM.

**Q.** For `COc1ccc(Nc2nccc(NCCNC(=O)Nc3cc(C)ccc3C)n2)cc1` [GSK1379899], which Kd is on record?
**A.** Its Kd is > 10000 nM.

test system: PIK3CA

**Q.** Which Kd does the source give for `COc1cccc(NC(=O)Nc2ccc(C)c(-c3ccc(C(=O)Nc4ccncc4)cc3)c2)c1` [GSK1398474] here?
**A.** The Kd was > 10000 nM.

**Q.** How did the Kd turn out when `Fc1ccc(-c2nc3n(c2-c2ccncc2)CCS3)cc1` [GI98581] was run?
**A.** Its Kd is > 10000 nM.

**Q.** Which Kd does the source give for `CNCc1ccc2nc(NC(=O)c3ccc(C(C)(C)C)cc3)cn2c1` here?
**A.** Its Kd is > 10000 nM.

**Q.** `COc1ccc(Nc2nccc(NCCNC(=O)Nc3cc(C)ccc3C)n2)cc1` [GSK1379899] was tested. Which Kd did it give?
**A.** The Kd was > 10000 nM.

test system: PIK3CB

**Q.** With `Cc1ccccc1Cn1ccn2c(=O)cc(N3CCOCC3)nc12` [GSK2269905] as the compound, how does the Kd read?
**A.** Its Kd is 27 nM.

**Q.** `Cc1c(Cn2c3ccccc3n3c(=O)cc(N4CCOCC4)nc23)cccc1C(F)(F)F` [GSK2306394] was tested. Which Kd did it give?
**A.** Its Kd is 680 nM.

**Q.** With `O=c1cc(N2CCOCC2)nc2n(Cc3ccccc3F)ccn12` [GSK2297428] as the compound, how does the Kd read?
**A.** Its Kd is 180 nM.

**Q.** Which Kd does the source give for `O=C1NC(=O)C(c2ccc(Cl)cc2)=C1Nc1cccc(Cl)c1` [SB-317651] here?
**A.** The Kd was 160 nM.

**Q.** How did the Kd turn out when `O=c1cc(N2CCOCC2)nc2n(Cc3cccc(Cl)c3Cl)c3ccccc3n12` [GSK2299009] was run?
**A.** Its Kd is 860 nM.

**Q.** With `Cc1c(Cn2c(C)c(C)n3c(=O)cc(N4CCOCC4)nc23)cccc1C(F)(F)F` [GSK2328680] as the compound, how does the Kd read?
**A.** Its Kd is 16 nM.

**Q.** For `CCn1c(-c2c(N)noc2C)nc2cnccc21` [SB-737856], which Kd is on record?
**A.** The Kd was > 10000 nM.
